Experiments:
Test in all cases: PBM binding z-score (relative to random genomic background probes); higher = stronger binding; sequences stand for … in GC…GCGATTGACAGCGTAGAATGAAGG
[1] = test system: PPARg:RXRa DBDmut IVT, anti-RXR (DBD mutation: RXRa K156A/R161A, NR concentration 270 nM, RXRa partner concentration 90 nM)
Method in brief: (§1)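 Custom Agilent 4×180K protein-binding microarrays carried double-stranded probes, each with a 34-nt variable region. These regions held direct-repeat seeds, single-nucleotide variants, half-site ablations and random human genomic background sequences. Ligand-free nuclear receptor dimers were incubated on the arrays for 1 h, antibodies against each partner (one per run) detected binding, and scanned fluorescence was regression-normalized. Binding z-scores take the random background probes as reference.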

[2] = test system: PPARg:RXRa IVT, anti-PPARg (NR concentration 270 nM, RXRa partner concentration 90 nM)
Method in brief: as §1

[3] = test system: PPARg DBDmut:RXRa IVT, anti-PPARg (DBD mutation: PPARg1 K132A/R137A, NR concentration 270 nM, RXRa partner concentration 90 nM)
Method in brief: as §1

[4] = test system: PPARg DBDmut IVT, anti-PPARg (DBD mutation: PPARg1 K132A/R137A, NR concentration 270 nM)
Method in brief: as §1

[5] = test system: PPARg homodimer (NR concentration 180 nM)
Method in brief: as §1

[6] = test system: PXR:RXRa (NR concentration 270 nM, RXRa partner concentration 90 nM)
Method in brief: as §1

[7] = test system: PXR homodimer (NR concentration 270 nM)
Method in brief: as §1

[8] = test system: RARa:RXR (NR concentration 270 nM, RXRa partner concentration 90 nM)
Method in brief: as §1

[9] = test system: RARa homodimer (NR concentration 270 nM)
Method in brief: as §1

[10] = test system: RARb:RXRa (NR concentration 270 nM, RXRa partner concentration 90 nM)
Method in brief: as §1

Sequence	PBM binding z-score [1]	PBM binding z-score [2]	PBM binding z-score [3]	PBM binding z-score [4]	PBM binding z-score [5]	PBM binding z-score [6]	PBM binding z-score [7]	PBM binding z-score [8]	PBM binding z-score [9]	PBM binding z-score [10]
GATACAGGGTCAGCTAGAGGCCAGCGTATGGAAA	1.62	2.35	-0.653	-0.347	2.22	2.97	-0.477	4.55	-0.0319	4.21
CCTCGGAGGACAACAGGAGGTCAGGGCTGCCAGA	-0.161	0.479	-0.962	-1.94	1.52	2.11	0.134	2.83	0.694	3.01
TAGCCTACGTCATTCAGGGGCCAGTATAGAAAGC	-0.459	-0.0447	0.682	0.371	0.00959	-0.22	-0.62	-0.258	-0.456	0.27
CAAACTAGGTCAAAGGTCCAAGTCGAGCCAACCA	8.79	8.36	1.57	1.19	3.75	3.24	0.0421	5.03	0.553	4.19
ATATGTCGGTTATCGGGTCATTCAGTTTGCGCAT	3.75	4.28	1.98	2.05	2.12	3.32	7.06	3.02	0.924	2.11
GCAGACAGGTGAAACGCAGGGAACTCAGGGTGGC	0.902	0.213	0.0548	-0.787	0.0817	-0.255	-0.624	0.127	-0.901	0.545
CCTTACGGGTCAAGGTTATTGCACGGGTGGTACG	2	3.61	-0.367	-0.115	2.22	3.62	0.512	4.2	0.978	4.12
ACTTACGGGTGAACGAGGTTATAGCACGCGTATA	2.06	2.61	0.498	1.4	0.965	1.75	0.287	2.01	0.821	1.19
TAGCCTACGTCATGCGGGCCAGTATAGTGTCGGC	-0.258	-0.361	-0.565	-0.82	-1.11	-0.921	-1.11	-0.886	-1.36	-0.527
GTACCAAGGTGAATACGTCGTTGATGAGTAGGCG	1.17	1.59	-0.251	-0.137	-0.116	-0.261	-0.456	0.186	0.0524	1.03
TCTTGTAGATCAGCGGGTTAAGAAAGCTGGCCAA	1.84	0.55	-0.631	0.232	0.0922	0.359	-0.369	0.653	-0.539	0.032
CAAACTAGGTCAAGGGTCAAAGTCGAGCCAACCA	8.5	9.08	6.09	4.1	5.23	5.66	0.825	7.15	1.84	5.38
CCAGACAGGTCAAAGGTAACTCAGTCTGGTACGC	3.48	3.96	-0.0161	0.672	2.75	4.5	0.483	6.08	0.857	4.52
TCTTGTAGATCAATAGAGGTGAAGAAAGTGCGCT	2.33	1.64	0.582	1.07	-0.35	1.52	-0.318	1.28	0.328	0.777
CCTTACGGGTCACTCCAGCTTATAGCATCGGAGT	2.73	2.95	0.84	0.0391	1.95	2.52	0.285	3.54	0.557	3.56
CCGACTGGGGCAGAAACGTTACCATACCATCCGG	1.22	0.558	-0.521	-0.904	-0.18	-0.851	-0.758	-0.735	0.0145	-0.053
ACTAGCAGGCTAAGTTTGGGTCACTCAAACAAAG	0.316	0.557	-0.411	-0.519	-0.136	0.49	-0.438	1.31	-0.552	1.17
AGCACGAGGGCACGCTGAGTTGATAGCAGAGTAG	2.09	2.17	0.0423	-0.669	0.0355	1.32	0.313	0.919	-0.335	2.59
CGTCAAAGTTCGACTAAGGTAACGTAAAGCACGC	0.0158	0.996	-0.0779	-0.2	1	2.49	0.543	1.92	0.582	2.49
CCTGGTTGGTCAGGAGGTCACACACCGGATATGA	-0.199	2.62	-0.128	-0.135	2.95	3.98	0.67	4.45	1.25	3.44
TCTTGTAGATCAAGCATGTTAAGAAAGCCTGAGT	1.83	0.509	0.824	-0.00587	-0.0678	0.378	0.162	0.466	0.241	-0.0485
CAAACTAGGTCAAGGTCAAAGTTGGTTTGTGCCA	8.46	8.73	4.69	4.12	4.93	5.28	2.75	5.45	1.94	5.19
TCTTGTAGATCAGCAGGTTAAGTAAGCTGGCCAA	1.65	0.766	-0.114	-0.0421	0.0118	0.266	-0.355	0.553	-0.134	0.298
CCGACTGGTGCAAGGTTACCATAACGCACAGCCA	-0.528	-0.0659	-0.402	-0.928	0.54	0.357	-0.288	0.554	0.0426	0.894
